Hits are enriched below; roughly 1.6% of the tested compounds scored in any of these assays.
Sa ugtP lethal – growth inhibition of S. aureus ugtP deletion strain; S. aureus RN4220 ugtP deletion, OD600 growth, 16 h; growth inhibition, % (no concentration beside the values); 330,000 compounds, 0.54% hits; in the data active means growth inhibition above about 68%;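 further: plate controls were untreated wells for no effect and antibiotic for full effect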
CCHF vOTU inh – CCHFV vOTU protease inhibition; Pep-AMC fluorescence; AID 651958; 370,000 compounds, 0.55% hits; inhibition, % at 11.5 µM; in the data active means inhibition above about 30%; further: 0% = vehicle wells with enzyme and 100% = no enzyme wells
RN4220 kill – kills Staphylococcus aureus RN4220; S. aureus RN4220 growth, OD600, 16 h; inhibition, % (test concentration not listed); 330,000 compounds, 0.33% hits; in the data active means inhibition above about 85%;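 further: plate controls were untreated cells for no effect and reference antibiotic for full effect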
PfHsp40 rescue – restores yeast growth despite PfHsp40 toxicity | AID 504582 | growth rescue, % at 12.5 µM | 340,000 compounds, 0.68% hits | S. cerevisiae expressing PfHsp40, growth rescue, ATP luminescence; in the data active means growth rescue above about 28%, passing the limit was not always enough;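 further: yeast W303a lacking pdr1 and pdr3 grown in galactose medium; growth measured after three days at 30 °C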
BJeLR lethal – BJeLR cell viability loss; BJeLR (HRASV12) viability, CellTiter-Glo ATP luminescence, 48 h; AID 1554; 300,000 compounds, 0.17% hits; inhibition, % (concentration not given with the values); in the data active means inhibition above about 50%
Numbers without * were called inactive; ? = inconclusive; . = not tested or not shown.

SMILES	Sa ugtP lethal	CCHF vOTU inh	RN4220 kill	PfHsp40 rescue	BJeLR lethal
CCOC(=O)c1cnc(-n2nc(C)cc2C)nc1NC1CCCC1	.	-1	.	163*	-2
CC(C)n1cc(C=C2NC(=O)NC2=O)c2ccccc21	2	.	8	.	.
CC(=NNC(=O)c1ccc(Cl)cc1Cl)c1cccnc1	1	.	2	.	.
CN1CCN(N=C2C(=O)Nc3ccc([N+](=O)[O-])cc32)CC1	7	.	5	.	.
Cc1c(C=CC(=O)c2ccc(C(C)C)cc2)cnn1C	2	.	4	.	.
O=C(CN1CC(=O)Nc2ccccc21)Nc1ccc(F)c(F)c1	12	-2	0	43*	-15
Cc1nc(-c2cccc(NC(=O)COc3ccc(Cl)cc3)c2)cs1	2	2	24	56*	-1
CCCCCc1ccc(OCCCC[n+]2cccc(C)c2)c(CCCCC)c1	.	16	.	95*	9
Cc1ccc(C(=O)N2CCN(c3ccc(NC(=S)NC(=O)Cc4ccccc4)cc3)CC2)cc1	90*	6	6	1	0
Oc1ccc(C=NC2CCCCC2)c(O)c1	6	11	4	35*	-8
CCCCCCCOC(=O)C[N+](C)(C)CCOC1CC2CCC1(C)C2(C)C (stereo not drawn)	100*	18	100*	?	3
CCCCn1c(N)c(N(CC(C)C)C(=O)c2cc3c(s2)CCCCC3)c(=O)[nH]c1=O	3	1	3	1	-16
O=C(ON=C1CCS(=O)(=O)c2sccc21)c1ccc(F)cc1	2	.	3	.	.
COc1cccc(Nc2nc(-c3ccccc3O)nc3ccccc23)c1	-8	-16	-12	1	-4
Cc1ccc(-c2c(C(=O)NN=Cc3sccc3C)nnn2-c2nonc2N)cc1	84	.	94*	.	.
O=c1[nH]c(-c2ccccn2)nc(C(F)(F)F)c1Br	7	-3	17	133*	0
Cc1cc(C=NNc2nc(N)ncc2[N+](=O)[O-])c(C)n1-c1cccc(C(F)(F)F)c1	7	.	5	.	.
Clc1ccc(-c2n[nH]c3c2CCC3)cc1Cl	8	15	11	241*	1
CCOc1cc(/C=N/O)cc(Br)c1OCc1ccc(Cl)cc1	.	14	.	16	-2
NC1CCN(c2nc3c(cc2F)c(=O)c(C(=O)O)cn3-c2ccc(F)cc2F)C1 (stereo not drawn)	99*	6	100*	0	-10
CC(/C=C/c1ccco1)=N\NC(=O)c1cc(Cl)ccc1O	.	-13	.	75*	7
O=C(N/N=C/c1ccc(-c2cccc([N+](=O)[O-])c2)o1)c1ccc([N+](=O)[O-])cc1	.	1	.	146*	-18
Cc1ccc(S(=O)(=O)N(C)N=O)cc1	99*	1	99*	0	.
CC1CN(C(C)CO)C(=O)c2cc(NC(=O)Cc3cn(C)c4ccccc34)ccc2OC1CN(C)C(=O)Nc1ccc2c(c1)OCO2 (stereo not drawn)	-2	.	2	.	.
CC(C)c1ccc(S(=O)(=O)N=C2C=C(Sc3ncn[nH]3)C(=O)c3ccccc32)cc1	-5	.	17	.	.
SMILES	Sa ugtP lethal	CCHF vOTU inh	RN4220 kill	PfHsp40 rescue	BJeLR lethal
Cc1ccc(C(=O)c2c(C)oc3c2C(=O)C(=O)c2ccccc2-3)cc1	93*	.	109*	4	-5
COc1ccc(C(=O)NNC(=S)NC(=O)/C=C/c2cccs2)cc1	7	9	50	74*	5
Oc1c(Br)c(Br)c(Br)c(Br)c1Br	.	.	.	31*	.
CCOc1ccc(C(Nc2cccnc2)c2cc(Cl)c3cccnc3c2O)cc1 (stereo not drawn)	2	4	15	92*	.
Cc1sc2cc3c(c(C(=O)c4ccccc4)[n+]2c1C)-c1cccc2cccc-3c12	100*	-11	100*	.	68*
CC(=O)c1sc(NN=Cc2ccc(C)cc2)nc1C	0	.	1	.	.
Cc1ccc(NC(=O)C2=C(c3ccccc3)S(=O)(=O)CCS2(=O)=O)cc1	100*	5	66	1	29
CCC1=NN2C(=N)/C(=C\c3cccn3-c3c(C)cccc3C)C(=O)N=C2S1	-13	17	-4	?	4
COc1cccc(NC(=S)NCCC(c2ccccc2)c2ccccc2)c1	11	13	-9	3	-10
CC(=O)Oc1ccc2c(=O)c(C=Nc3cc(=O)[nH]c(=S)[nH]3)coc2c1	10	.	3	.	.
CCNc1ccc(C(=O)NN=Cc2c(C)nn(-c3ccccc3)c2N2CCCC2)cc1[N+](=O)[O-]	0	.	2	.	.
O=C(Nc1ccc(Cl)c(Cl)c1)c1cccc(S(=O)(=O)NCc2cccnc2)c1	90	11	100*	1	5
O=[N+]([O-])c1cnc(Sc2ccncn2)s1	100*	-8	81	20	62*
CC1CC(=NNC(=S)NCc2ccccc2)CC(C)(C)C1 (stereo not drawn)	66	.	2	.	.
COc1ccc(COC(=O)Oc2ccc(CNC(C)=O)cc2OC)c([N+](=O)[O-])c1	1	-1	6	-2	-3
COc1ccc(-c2csc(NC(CO)c3nc4ccccc4n3Cc3ccc(C)cc3)n2)cc1 (stereo not drawn)	-2	9	1	-1	-5
C[C@@H]1CN([C@H](C)CO)S(=O)(=O)c2ccc(Br)cc2O[C@@H]1CN(C)C(=O)NC1CCCC1	.	-1	.	.	.
N#CCC(=O)NN=Cc1ccc(OS(=O)(=O)c2ccccc2)cc1	-14	.	1	.	.
N#CCc1ccc(NC(=O)/C=C/c2ccc([N+](=O)[O-])o2)cc1	100*	.	101*	1	101*
O=C(O)COc1ccccc1C(Nc1ccccn1)c1cc(Cl)c2cccnc2c1O (stereo not drawn)	-5	12	18	58*	-11
C=C1C(=O)O[C@@H]2C[C@@H](C)[C@@H]3C=CC(=O)[C@@]3(C)[C@@H](OC(=O)CC(=O)O[C@H]3[C@@H]4C(=C)C(=O)O[C@@H]4C[C@@H](C)[C@@H]4C=CC(=O)[C@]43C)[C@H]12	.	5	.	0	94*
CCC(=NNC(=O)c1ccc(Br)o1)c1ccc(Cl)cc1	1	.	5	.	.
C=C(CC1CC(O)[C@]2(C)OC3CC4OC5C[C@]6(C)O[C@]7(C)CCC8OC9C[C@]%10(C)OC%11C(C)=CC(=O)OC%11CC%10OC9C[C@@H](C)C8OC7CC6O[C@]5(C)C/C=C\C4OC3CC2O1)C(=O)O (stereo partly drawn)	-10	3	-8	.	9
CCOC1OC(C(N)=O)=CC(C2CCCCC2)C1CCCO (stereo not drawn)	0	.	4	.	.
COC(=O)C1=C(c2ccc(-c3ccccc3)c(F)c2)C[C@@H]2CC[C@H]1N2C(=O)N1CCCCC1	.	22	.	18	.
CCN1CCN(C(=S)NC(=O)c2cccs2)CC1	3	5	5	0	-3

Assay outcomes: PubChem, several laboratories
